Measured values published in PubChem BioAssay (NCATS).
Inconclusive results are not listed. Entries that show only a call come without a potency. A number with no mark means an inactive call. The source made the active and inactive calls. The call rests on the fitted dose curve; in most records, active means well fitted curve in the direction sought with a large enough effect; inconclusive means small, poorly fitted or top-dose-only effect, or another doubt; inactive means no such curve, though single readings can be large; an effect the other way counts as inactive or inconclusive.

What was measured:
[1] = target: Cellular tumor antigen p53 (Homo sapiens) (UniProt P04637); assay: Primary qHTS for small molecule compounds that upregulate eGFP-tagged delta133p53alpha (in N-terminal) cells. (AID 2060322); conditions: NCI-H358 eGFP-delta133p53alpha fluorescence, 24 h; activation: stronger effect = higher value; further: nearly all actives have a fitted effect of over 75% in size; further: potency means the concentration at half of the fitted maximal effect
Cellular tumor antigen p53 (Homo sapiens), sequence (P04637 whole entry, looked up): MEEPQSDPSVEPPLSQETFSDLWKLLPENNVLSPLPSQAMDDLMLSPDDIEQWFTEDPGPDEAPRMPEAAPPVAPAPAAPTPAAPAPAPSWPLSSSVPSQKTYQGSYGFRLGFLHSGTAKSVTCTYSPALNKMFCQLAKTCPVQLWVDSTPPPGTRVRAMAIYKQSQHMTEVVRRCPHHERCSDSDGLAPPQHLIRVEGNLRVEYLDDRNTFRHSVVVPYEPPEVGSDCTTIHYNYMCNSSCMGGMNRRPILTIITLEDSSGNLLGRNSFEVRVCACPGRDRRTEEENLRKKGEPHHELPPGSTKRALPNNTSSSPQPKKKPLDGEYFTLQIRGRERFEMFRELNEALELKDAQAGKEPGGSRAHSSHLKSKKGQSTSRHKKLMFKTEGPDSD
How it was run: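 NCI-H358 cells pre-induced 24 h with 10 ng/ml doxycycline to express N-terminal eGFP-delta133p53alpha, then dosed 24 h at 37C without doxycycline; fixed, Hoechst-stained, GFP intensity by laser scanning cytometry, normalized to DMSO (0%) and 57.5 uM 5-azacytidine (100%).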

[2] = target: Aldehyde dehydrogenase, mitochondrial (Homo sapiens) (UniProt P05091); assay: qHTS for Inhibitors of the Aldehyde Dehydrogenase Family (ALDH2) Primary screen (AID 2061308); conditions: ALDH2 enzyme inhibition qHTS, 1536-well; series mostly up to 56 µM; further: nearly all actives have a fitted effect of over 55% in size
[3] = target: Retinaldehyde dehydrogenase 3 (Homo sapiens) (UniProt P47895); assay: qHTS for Inhibitors of the Aldehyde Dehydrogenase Family (ALDH1A3) Primary screen (AID 2061315); conditions: ALDH inhibition qHTS; series mostly up to 56 µM

Row | SMILES | activation [1] | Potency [2] | Potency [3] | activity change, negative = inhibition [2] | activity change, negative = inhibition [3] | Potency [1]
1 | NC(N)=N/N=C/c1ccccc1Cl | 3.67% | inactive | inactive |  |  | 
2 | COC(=O)C1=COC(O[C@@H]2O[C@H](CO)[C@@H](O)[C@H](O)[C@H]2O)[C@@H]2[C@@](C)(O)[C@@H](OC(=O)/C=C/c3ccccc3)C[C@]12O (some centres undefined) | 15.2% | inactive | inactive |  |  | 
3 | O=C(OC1C[C@H]2CC[C@@H](C1)[N+]21CCCC1)C(O)(c1ccccc1)c1ccccc1 (some centres undefined) | 5.18% | inactive | inactive |  |  | 
4 | CCOC(=O)[C@H](CCc1ccccc1)N[C@@H](C)C(=O)N1C2CCCCC2C[C@H]1C(=O)O (some centres undefined) | -7% | inactive | inactive |  |  | 
5 | O=C(c1ccc(F)cc1)N1CCCC(c2nc(-c3ccc(F)cc3)no2)C1 (centres undefined) | -1.91% | inactive | inactive |  |  | 
6 | COC1OC(OC)C(O)(CCC2(C)C(C)CCC3(C)C2CC(O)C(O)C32CO2)C1O (centres undefined) | 0.763% | inactive | inactive |  |  | 
7 | CO[C@H]1[C@@H](O)[C@H](O[C@H]2CC[C@@]3(C)C(CCC4C3CC[C@]35COC6(COC(=O)C6)C3CCC45O)C2)O[C@@H](C)[C@@H]1OC1OC(CO)C(OC2OC(CO)C(O)C(O)C2O)C(O)C1O (some centres undefined) | 6.87% | inactive | inactive |  |  | 
8 | C=C(COC(=O)C(C)C)C1Oc2cc(C(C)=O)ccc2C1OC(=O)C(C)C (centres undefined) | 2.29% | inactive | inactive |  |  | 
9 | CC(=O)O[C@@H]1C(=O)C(C)=C(CCC(C)CC(=O)O)[C@@]2(C)CCCC(C)(C)C12 (some centres undefined) | 0.893% | inactive | inactive |  |  | 
10 | COc1cc2c(cc1OC)CC(=O)N(CCCNC[C@H]1Cc3cc(OC)c(OC)cc31)CC2 | -11.7% | inactive | inactive |  |  | 
11 | CC(=O)OC1CC2(C)C(CCC(C)C23Cc2c(O)cc4c(c2O3)CNC4=O)C(C)(C)C1O (centres undefined) | 9.92% | inactive | inactive |  |  | 
12 | CC(=O)C1=C(C)N(c2cccc(C(F)(F)F)c2)C(=O)N[C@H]1c1ccc(C#N)nc1 | -3.67% | inactive | inactive |  |  | 
13 | COc1ccc(/C=C/C(N)=O)cc1OC | 2.68% | inactive | inactive |  |  | 
14 | C/C=C/C=C/C(O)=C1\C(O)=C(C)C(=O)[C@@]2(C)OC(=O)[C@@](C)(NC(=O)/C=C/C(=O)O)[C@@H]12 | 10.7% | inactive | inactive |  |  | 
15 | CC(C)(C)c1ccc(C(=O)Nc2cn3cc(-n4ccnc4)ccc3n2)cc1 | 1.79% | inactive | inactive |  |  | 
16 | CC(C)CC(=O)O[C@@H]1OC=C(CO[C@@H]2O[C@H](CO)[C@@H](O)[C@H](O)[C@H]2O)[C@H]2[C@@H]3O[C@H]3[C@@](O)(CO)[C@@H]12 | -3.05% | inactive | inactive |  |  | 
17 | C=CC(C)(O)CC/C=C(\C)C(=O)OC1C(O)C(CO)OC(OC(=O)C23CCC(C)(C)CC2C2=CCC4C5(C)CCC(OC6OC(COC7OCC(OC(C)=O)C(O)C7OC7OC(COC(C)=O)C(O)C(O)C7O)C(O)C(O)C6O)C(C)(C)C5CCC4(C)C2(C)C(O)C3O)C1OC1OCC(OC2OCC(O)C(OC3OCC(O)C(O)C3O)C2O)C(O)C1O (centres undefined) | -9.16% |  |  | 5.34% [at 11.2 µM] | 15% [at 11.2 µM] | 
18 | C/C=C/C=C/C=C/C(=O)OC1C=C(C=O)C(O)(C(=O)O)C2(C)CCCC(C)(C)C12 (centres undefined) | -9.92% | inactive | inactive |  |  | 
19 | CC1OC(OC2CCC3(C)C(CCC4(C)C3C=CC35OCC6(CCC(C)(C)CC63)CCC45C)C2(C)CO)C(OC2OC(CO)C(O)C(O)C2O)C(O)C1OC1OC(CO)C(O)C(O)C1O (centres undefined) | 14.3% | inactive | inactive |  |  | 
20 | CC1(C)CC[C@]2(C(=O)O)[C@H](O)C[C@]3(C)C(=CCC4[C@@]5(C)CC[C@H](O[C@@H]6OC[C@@H](O)[C@H](O)[C@H]6O)[C@@](C)(C(=O)O)C5CC[C@]43C)[C@@H]2C1 (some centres undefined) | 6.11% | inactive | inactive |  |  | 
21 | C=C(C)C(=O)OC1CC2(C)OC(=CC2=O)C(=C)CC2OC(=O)C(=C)C12 (centres undefined) |  | inactive | inactive |  |  | 4.67 µM (active)
22 | CCOC(=O)C(CCc1ccccc1)NC(C)C(=O)N1Cc2ccccc2CC1C(=O)O (centres undefined) | -13.4% | inactive | inactive |  |  | 
23 | COC(=O)c1cc(OC)cc(OC)c1C(=O)c1c(OC)cc2c(c1O)C1CCC(O)C(C)(O2)O1 (centres undefined) | 25.2% | inactive | inactive |  |  | 
